Several values for one entry are separate records, joined by “and”; a condition that tells them apart may be missing. Equal entries are not always repeated. Results filed as inconclusive are left out. Activity calls are given as the source filed them. How the source made its calls, unless noted: active means hit-call score of the fitted dose curve at least 0.9, where 1 is the maximum; inactive means score below 0.9.
What was measured:
[1] = CCTE_Shafer_MEA_dev_network_spike_number: CCTE's Neural Network Formation Assay for Number of Network Spikes, Shafer Lab (AID 2284048);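 further: synchronized bursts across electrodes counted on days 5 7 9 12 and integrated as AUC; fit as a loss of signal meaning fewer network spikes than DMSO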
Procedure, shortened: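 Developing networks of primary rat cortical neurons are treated over 12 days starting at plating, with media and compound fully replaced on DIV 5 and 9. Network spike counts from four recording days are integrated as trapezoidal AUC.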

[2] = CCTE_Shafer_MEA_dev_spike_duration_mean: CCTE's Neural Network Formation Assay for Mean Spike Duration, Shafer Lab (AID 2284051);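 further: mean network spike duration pooled as area under curve over DIV 5 to 12 recordings; potency for a decrease in mean network spike duration versus DMSO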
Procedure, shortened: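 Readout is the average length of network spikes, clustered firing across electrodes, summed over DIV 5, 7, 9 and 12 as area under the curve. Neurons from rat cortex developed networks on MEA plates under continuous 12-day exposure.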

[3] = CCTE_Shafer_MEA_dev_network_spike_duration_std: CCTE's Neural Network Formation Assay for Standard Deviation of Network Spike Duration, Shafer Lab (AID 2284052);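 further: area under curve of spike duration SD across recording days 5 to 12; hits are decreases in network spike duration SD versus DMSO vehicle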
Procedure, shortened: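 Read-out is the trapezoidal area-under-the-curve across recordings made on days 5, 7, 9 and 12, fitted in the negative direction against DMSO baseline. Neurons were primary rat cortical cells treated from day 0, with treatment renewed at each feed.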

[4] = CCTE_Shafer_MEA_dev_per_network_spike_spike_number_mean: CCTE's Neural Network Formation Assay for Mean Number of Spikes in a Network Spike, Shafer Lab (AID 2284053);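 further: fitted as decrease in spikes per network spike relative to DMSO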
Procedure, shortened: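 Continuous twelve-day exposure of developing rat cortical networks grown over 16 microelectrodes per well; spontaneous firing is captured at four time points, and the per-network-spike spike number is integrated over development by trapezoidal AUC.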

[5] = CCTE_Shafer_MEA_dev_per_network_spike_spike_percent: CCTE's Neural Network Formation Assay for Percent of Spikes in a Network Spike, Shafer Lab (AID 2284054)
Procedure, shortened: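 Rat primary cortical cultures, 1.5 x 10^5 cells/well on MEA. Continuous compound exposure d0–12, medium/compound renewed DIV 5, 9. Network-spike spike % (0.05 s peak window), AUC over 4 recordings, DMSO baseline.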

[6] = UKN5_HCS_SBAD2_cell_viability: Viability Assessment in the University of Konstanz (UKN) Leist Lab Neurite Outgrowth Assay in human iPSC-derived immature Dorsal Root Ganglia Neurons (UKN5) (AID 2284056)
Procedure, shortened: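 iPSC-derived immature peripheral neurons (SBAD2) seeded on Matrigel with CHIR99021, SU5402 and DAPT, dosed 1 h later for 24 h. Viability from Hoechst H-33342 and calcein-AM live staining, high-content imaging; bidirectional fit versus DMSO.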

[7] = CCTE_Shafer_MEA_dev_LDH: CCTE's Lactate Dehydrogenase Assay for Cytotoxicity in the Neural Network Formation Assay, Shafer Lab (AID 2284068; active means hit-call score of the fitted dose curve at least 0.9, where 1 is the maximum;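 further: exposure for twelve days from plating with re-dosing on DIV 5 and 9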)
Procedure, shortened: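 Cytotoxicity companion to network-formation recordings: rat cortical neurons received compound over 12 days of development, re-dosed at DIV 5 and 9 feeds. Viability was inferred from LDH enzyme activity relative to DMSO.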

[8] = CCTE_Shafer_MEA_acute_AB: CCTE's Alamar Blue Assay for Cytotoxicity in the Neural Acute Assay, Shafer Lab (AID 2284069; active means hit-call score of the fitted dose curve at least 0.9, where 1 is the maximum;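 further: active compounds lower the viability signal compared with DMSO wells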)
Procedure, shortened: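 Metabolic activity in chemically exposed rat cortical neurons (MEA cultures, day 13/15 post-plating) measured via CellTiter Blue resazurin reduction, 544/590 nm fluorescence; fitted relative to DMSO, with signal loss indicating reduced viability.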

[9] = UKN5_HCS_SBAD2_neurite_outgrowth: University of Konstanz (UKN) Leist Lab Neurite Outgrowth Assay in human iPSC-derived immature Dorsal Root Ganglia Neurons (UKN5) (AID 2284070); conditions: actives raise or lower the signal
Procedure, shortened: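 SBAD2 iPSC-derived immature peripheral neurons on Matrigel, 100.000 cells/cm2, medium with CHIR99021 (1.5 uM), SU5402 (5 uM), DAPT (5 uM); compound added 1 h post-seeding for 24 h. Calcein-AM neurite area by high-content imaging; Hoechst H-33342 viability; bidirectional fit vs DMSO.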

[10] = CCTE_Shafer_MEA_acute_LDH: CCTE's Lactate Dehydrogenase Assay for Cytotoxicity in the Neural Acute Assay, Shafer Lab (AID 2284086; active means hit-call score of the fitted dose curve at least 0.9, where 1 is the maximum;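 further: active means LDH release rises above DMSO vehicle level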)
Procedure, shortened: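 Medium from rat cortical neuron MEA cultures sampled right after the 40 min compound-exposure recording; released LDH measured by absorbance at 490 nm. Analyzed as signal gain relative to DMSO.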

[11] = CCTE_Shafer_MEA_dev_mutual_information_norm: CCTE's Neural Network Formation Assay for Mutual Information Normalization, Shafer Lab (AID 2284091);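 further: mutual information between electrodes summarised as area under curve across four recording days; potency is for a decrease in mutual information relative to DMSO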
Procedure, shortened: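 Developing rat cortical networks on 16-electrode MEA wells are treated throughout formation (DIV 0–12). Shared electrode information is recorded four times, converted to area-under-curve, and fitted for decreases against DMSO vehicle.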

[12] = CCTE_Shafer_MEA_dev_correlation_coefficient_mean: CCTE's Neural Network Formation Assay for Mean Correlation Coefficient, Shafer Lab (AID 2284093);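 further: well mean pairwise spike train correlation integrated as AUC over recording days 5 to 12; potency fitted for loss of correlation relative to DMSO vehicle wells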
Procedure, shortened: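 Read-out: well-mean correlation coefficient of spike trains between electrode pairs, collapsed over four recording days as trapezoidal area-under-the-curve. Developing rat cortical neuron networks grown on MEAs received test chemical continuously from plating.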

[13] = UKN2_HCS_IMR90_neural_migration: University of Konstanz (UKN) Leist Lab Neural Crest Cell Migration Assay in human induced IMR90 Pluripotent Stem Cells (UKN2) (AID 2284204); conditions: actives raise or lower the signal
Procedure, shortened: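 Migration of human IMR90-derived neural crest cells into a stopper-defined gap is imaged after 24 h chemical treatment. Activity is fitted bidirectionally relative to DMSO.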

[14] = UKN4_HCS_LUHMES_neurite_outgrowth: University of Konstanz (UKN) Leist Lab Neurite Outgrowth Assay in human LUHMES cells (UKN4) (AID 2284206); conditions: actives raise or lower the signal
Procedure, shortened: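 Human LUHMES neuronal precursors, differentiated 2 days then replated without cAMP and GDNF, exposed to compounds for 24 h. Neurite area imaged by high-content microscopy after calcein-AM live staining; Hoechst H-33342 for viability; bidirectional fit versus DMSO.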

[15] = IUF_NPC1b_proliferation_BrdU_72hr: Leibniz Research Institute for Environmental Medicine (IUF) 72-hour Neural Progenitor Cell Bromodeoxyuridine (BrdU) Proliferation Assay (NPC1b) (AID 2284207)
Procedure, shortened: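 Proliferation of primary human neural progenitor cells: 72 h compound treatment at 37C, 5% CO2, pH 7.2-7.6, in EGF/FGF-containing medium. Readout is BrdU uptake (last 16 h) by chemiluminescent ELISA, normalised to DMSO.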

[16] = IUF_NPC1a_proliferation_area_72hr: Leibniz Research Institute for Environmental Medicine (IUF) 72-hour Neural Progenitor Cell Proliferation Area Assay (NPC1a) (AID 2284208)
Procedure, shortened: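 Proliferation is scored as sphere area gain in primary human fetal neural progenitors treated for 72 h in EGF/FGF-containing medium. Viability, LDH and BrdU readouts come from the same wells.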

[17] = IUF_NPC1_viability_72hr: Viability Assessment at 72 hours in the Leibniz Research Institute for Environmental Medicine (IUF) Neural Progenitor Cell Proliferation Assay (NPC1) (AID 2284209)
Procedure, shortened: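 Single spheres (0.25-0.35 mm) of human fetal cortex-derived neural progenitor cells were grown in proliferation medium with EGF and FGF at 37C and 5% CO2. They were exposed for 72 h without renewal, and viability was read by alamar blue resorufin fluorescence.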

[18] = CCTE_Mundy_HCI_Cortical_Synap_Neur_Matur_NeuriteSpotCountPerNeuriteLength: CCTE's Synaptogenesis and Neurite Maturation Assay in rat cortical cells for Neurite Spot Count per Neurite Length, Mundy Lab (AID 2284210)
Procedure, shortened: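 Primary rat cortical neurons, compound exposure DIV 7–12, 288.33 h endpoint. Hoechst, anti-MAP2 and anti-synaptophysin labelling; neurite-associated puncta per neurite length scored by automated imaging relative to DMSO controls.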

[19] = CCTE_Mundy_HCI_Cortical_Synap_Neur_Matur_BPCount: CCTE's Synaptogenesis and Neurite Maturation Assay in rat cortical cells for Branch Point Count, Mundy Lab (AID 2284211)
Procedure, shortened: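 Rat primary cortical cultures, AraC added DIV 5; chemicals dosed DIV 7 through DIV 12. Fixed cells stained for MAP2, synaptophysin and Hoechst; neurite branch points counted by automated high-content imaging, fitted relative to DMSO.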

[20] = CCTE_Mundy_HCI_Cortical_NOG_NeuriteCount: CCTE's Neurite Outgrowth Assay in rat cortical cells for Neurite Count, Mundy Lab (AID 2284212);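 further: cells fixed about two days after chemical exposure began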
Procedure, shortened: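 Neurite number per cell from high-content imaging of betaIII-tubulin immunostaining, with Hoechst nuclear counterstain.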

[21] = CCTE_Mundy_HCI_Cortical_NOG_NeuriteLength: CCTE's Neurite Outgrowth Assay in rat cortical cells for Neurite Length, Mundy Lab (AID 2284213);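 further: neurites imaged about 48 to 50 h after chemical exposure began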
Procedure, shortened: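 Neurite length was read by high-content imaging of βIII-tubulin-labelled neurites in rat primary cortical cultures. Activity was fitted relative to DMSO.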

[22] = CCTE_Mundy_HCI_Cortical_Synap_Neur_Matur_NeuriteLength: CCTE's Synaptogenesis and Neurite Maturation Assay in rat cortical cells for Neurite Length, Mundy Lab (AID 2284214)
Procedure, shortened: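 Rat primary cortical cultures, AraC added DIV 5, dosed DIV 7 through DIV 12 […]. Fixed, MAP2/synaptophysin immunostained with Hoechst; neurite length by high-content imaging, fitted in positive direction versus DMSO.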

[23] = CCTE_Mundy_HCI_Cortical_Synap_Neur_Matur_NeuriteSpotCountPerNeuron: CCTE's Synaptogenesis and Neurite Maturation Assay in rat cortical cells for Neurite Spot Count per Neuron Count, Mundy Lab (AID 2284215)
Procedure, shortened: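 Synapse density is scored as synaptophysin spots along neurites per neuron in fixed rat cortical neurons, measured at DIV 12 after chemical dosing at DIV 7. DMSO is the negative control and activity baseline.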

[24] = CCTE_Mundy_HCI_Cortical_Synap_Neur_Matur_SynapseCount: CCTE's Synaptogenesis and Neurite Maturation Assay in rat cortical cells for Synapse Count, Mundy Lab (AID 2284218)
Procedure, shortened: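 Rat primary cortical cultures, AraC at DIV 5, chemical dosing DIV 7 to DIV 12 (288.33 h). Fixed cells stained for MAP2, synaptophysin and Hoechst; synapses per neuron counted by high-content imaging, loss of signal versus DMSO.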

[25] = CCTE_Mundy_HCI_Cortical_Synap_Neur_Matur_NeuriteCount: CCTE's Synaptogenesis and Neurite Maturation Assay in rat cortical cells for Neurite Count, Mundy Lab (AID 2284222)
Procedure, shortened: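 Chemical exposure runs DIV 7–12 in rat cortical cultures, glia suppressed by AraC at DIV 5; measurement is at DIV 12. Imaging-derived neurite counts are fitted against DMSO baseline.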

[26] = CCTE_Mundy_HCI_Cortical_Synap_Neur_Matur_CellBodySpotCount: CCTE's Synaptogenesis and Neurite Maturation Assay in rat cortical cells for Cell Body Spot Count, Mundy Lab (AID 2284223)
Procedure, shortened: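 Synapse number at neuronal cell bodies was quantified as synaptophysin puncta per neuron in rat cortical cultures exposed from DIV 7 to DIV 12. Values were normalised to DMSO.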

[27] = UKN2_HCS_IMR90_cell_viability: Viability Assessment in the University of Konstanz (UKN) Leist Lab Neural Crest Cell Migration Assay in human induced IMR90 Pluripotent Stem Cells (UKN2) (AID 2284233);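 further: viability of neural crest cells differentiated from IMR90 iPSC measured by calcein-AM fluorescence imaging; cells exposed to compound for 24 h after a 24 h migration phase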
Procedure, shortened: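 Human IMR90-derived neural crest cells were allowed to migrate for 24 h into a cell-free zone, then exposed to test chemicals for 24 h. Calcein-AM and Hoechst staining with high-content imaging gave viability, analysed against DMSO baseline.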

[28] = CCTE_Mundy_HCI_Cortical_NOG_NeuronCount: CCTE's Neurite Outgrowth Assay in rat cortical cells for Neuron Count, Mundy Lab (AID 2284236; active means hit-call score of the fitted dose curve at least 0.9, where 1 is the maximum;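 further: neurons counted by imaging betaIII-tubulin and Hoechst stained cortical cells; cells exposed to compound for about 48 hours before fixation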)
Procedure, shortened: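 Read-out: neuron number by high-content imaging of betaIII-tubulin (Alexa Fluor-488) and Hoechst-labelled rat primary cortical cells.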

[29] = CCTE_Mundy_HCI_Cortical_NOG_BPCount: CCTE's Neurite Outgrowth Assay in rat cortical cells for Branch Point Count, Mundy Lab (AID 2284237);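 further: branch points counted about two days after chemical exposure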
Procedure, shortened: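 Measured 50.33 h after dosing, this morphology endpoint uses rat primary cortical cultures labelled for betaIII-tubulin. Branch points are quantified by high-content imaging, with DMSO as negative control and baseline.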

[30] = CCTE_Mundy_HCI_hNP1_Casp3_7: CCTE's Caspase-Glo 3/7 Assay in human neuroprogenitor cells for Apoptosis, Mundy Lab (AID 2284240)
Procedure, shortened: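 Apoptosis is scored by activated caspase-3/7 luminescence in WA09-derived neural progenitor cells, measured 26.5 h after chemical dosing. Values represent gain of signal relative to DMSO vehicle.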

[31] = CCTE_Mundy_HCI_hNP1_CellTiter: CCTE's Cell Titer-Glo 2 Assay in human neuroprogenitor cells for Viability, Mundy Lab (AID 2284241; active means hit-call score of the fitted dose curve at least 0.9, where 1 is the maximum)
Procedure, shortened: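 Human neural progenitor cells (hNP1, WA09-derived) were plated on poly-L-ornithine/laminin and grown 40 to 44 hours at 37 °C, 5% CO2 before chemical addition. Twenty-four hours later, ATP was measured by CellTiter-Glo luminescence; loss of signal versus DMSO indicates reduced viability.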

[32] = CCTE_Mundy_HCI_Cortical_Synap_Neur_Matur_NeuronCount: CCTE's Synaptogenesis and Neurite Maturation Assay in rat cortical cells for Neuron Count, Mundy Lab (AID 2284242; active means hit-call score of the fitted dose curve at least 0.9, where 1 is the maximum;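 further: hits reduce neuron count versus DMSO baseline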)
Procedure, shortened: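 Rat primary cortical cells, AraC added at DIV 5, dosed with media change from DIV 7 to DIV 12. Fixed, Hoechst-stained and immunolabelled for MAP2 and synaptophysin; neuron number counted by high-content imaging, loss fitted versus DMSO.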

[33] = read-out: Monokine induced gamma interferon (MIG), CXCL9 (gene 4283); test: BSK_KF3CT_MIG: BioMAP Diversity Plus: KF3CT Assay for Monokine induced gamma interferon (MIG) Biomarker Activity (AID 2284248); conditions: primary human keratinocytes with fibroblasts
Procedure, shortened: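 The assay uses a co-culture of human keratinocytes and foreskin fibroblasts. Measurement occurs 24 hours after dosing, with MIG detected by ELISA and the DMSO control as baseline.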

Measured: AC50

[Cd+2].[Cl-].[Cl-]
active: [1] 299 nM | [2] 119 nM | [3] 23.9 nM | [4] 260 nM | [5] 585 nM | [6] 50000 nM | [7] 1510 nM | [9] 50000 nM | [11] 178 nM | [12] 609 nM | [13] 880 nM | [14] 6250 nM | [15] 6450 nM | [19] 1380 nM | [20] 13100 nM | [21] 12400 nM | [22] 1460 nM | [23] 1190 nM | [24] 1250 nM | [25] 2710 nM | [26] 6060 nM | [27] 4140 nM | [28] 9840 nM | [29] 18900 nM | [32] 728 nM | [33] 33.6 µM and 36.8 µM
inactive: [8] | [10] | [16] | [17] | [18] | [30] | [31]
